# Experimental data: PubChem BioAssay (Tox21)
# Values without a mark were called inactive. Inconclusive results are not listed. Entries that show only a call come without a potency. Activity calls are given as the source filed them. Unless noted, the call rests on the fitted dose curve; in most records, active means well fitted curve in the direction sought with a large enough effect in the repeat runs; inconclusive means weak or mixed curves; inactive means no such curve, though single readings can be large; an effect the other way counts as inactive or inconclusive.
# Columns and labels:
# [1] = qHTS assay to identify small molecule antagonists of the estrogen receptor beta (ER-beta) signaling pathway - cell viability counter screen (AID 1259382);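 further: HEK293T cells carrying ER-beta-UAS-bla reporter stimulated with estradiol; series mostly up to about 92 µM; nearly all actives have a fitted effect of over 55% in size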
# In short: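 Tox21 10K library tested in qHTS format on ER-beta-bla HEK293T cells stimulated with 1nM E2; 16 hr treatment at 37C. Same-well CellTiter-Glo luminescence served as the cell viability measure.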
# [2] = molecular target: Estrogen receptor (Homo sapiens) (UniProt P03372); assay: qHTS assay to identify small molecule agonists of the estrogen receptor alpha (ER-alpha) signaling pathway in the presence of an antagonist (AID 1259383; calls by dose curve; further: nearly all actives have a fitted effect of over 15% in size; further: potency means the concentration at half of the fitted maximal effect; on activation: top concentration of the series differs between compounds)
# Estrogen receptor (Homo sapiens), sequence (P03372 whole entry, looked up): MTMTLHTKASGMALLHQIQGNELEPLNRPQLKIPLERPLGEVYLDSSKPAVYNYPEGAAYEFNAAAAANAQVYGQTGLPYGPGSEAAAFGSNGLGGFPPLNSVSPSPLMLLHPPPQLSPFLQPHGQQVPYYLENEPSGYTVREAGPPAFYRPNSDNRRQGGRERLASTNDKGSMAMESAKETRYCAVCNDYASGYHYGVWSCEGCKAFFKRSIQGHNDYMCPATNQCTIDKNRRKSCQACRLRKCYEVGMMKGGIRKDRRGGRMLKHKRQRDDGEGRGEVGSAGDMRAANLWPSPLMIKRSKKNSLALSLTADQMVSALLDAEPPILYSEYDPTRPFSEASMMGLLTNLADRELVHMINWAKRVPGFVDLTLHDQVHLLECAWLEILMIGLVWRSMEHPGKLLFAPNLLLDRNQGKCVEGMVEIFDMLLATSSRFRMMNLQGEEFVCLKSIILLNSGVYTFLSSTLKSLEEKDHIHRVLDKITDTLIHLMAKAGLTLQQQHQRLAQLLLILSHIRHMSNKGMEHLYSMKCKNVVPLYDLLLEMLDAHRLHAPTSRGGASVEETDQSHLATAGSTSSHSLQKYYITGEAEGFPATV
# In short: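 In VM7Luc4E2 cells, 4,000 per well, compounds at 15 concentrations were co-incubated 22hr at 37C with 10.0nM final ICI-182,780. Luminescence from the stably transfected 4×ERE-luciferase reporter was recorded 30min after ONE-Glo addition.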
# [3] = qHTS assay to identify small molecule agonists or antagonists of the thyroid stimulating hormone receptor (TSHR) signaling pathway - wild type cell line counter screen (AID 1259384; calls by dose curve)
# In short: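 Wild-type Hek293 cells, 800/well, 18 h at 37C, then compound with Ro20-1724 for 30 min RT. cAMP by HTRF (cAMP-d2/anti-cAMP cryptate), 1 h RT, fluorescence read. 15 concentrations, triplicates.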
# [4] = molecular target: Thyrotropin receptor (Homo sapiens) (UniProt P16473); assay: qHTS assay to identify small molecule antagonists of the thyroid stimulating hormone receptor (TSHR) signaling pathway (AID 1259385; calls by dose curve; further: nearly all actives have a fitted effect of over 20% in size)
# Thyrotropin receptor (Homo sapiens), sequence (P16473 whole entry, looked up): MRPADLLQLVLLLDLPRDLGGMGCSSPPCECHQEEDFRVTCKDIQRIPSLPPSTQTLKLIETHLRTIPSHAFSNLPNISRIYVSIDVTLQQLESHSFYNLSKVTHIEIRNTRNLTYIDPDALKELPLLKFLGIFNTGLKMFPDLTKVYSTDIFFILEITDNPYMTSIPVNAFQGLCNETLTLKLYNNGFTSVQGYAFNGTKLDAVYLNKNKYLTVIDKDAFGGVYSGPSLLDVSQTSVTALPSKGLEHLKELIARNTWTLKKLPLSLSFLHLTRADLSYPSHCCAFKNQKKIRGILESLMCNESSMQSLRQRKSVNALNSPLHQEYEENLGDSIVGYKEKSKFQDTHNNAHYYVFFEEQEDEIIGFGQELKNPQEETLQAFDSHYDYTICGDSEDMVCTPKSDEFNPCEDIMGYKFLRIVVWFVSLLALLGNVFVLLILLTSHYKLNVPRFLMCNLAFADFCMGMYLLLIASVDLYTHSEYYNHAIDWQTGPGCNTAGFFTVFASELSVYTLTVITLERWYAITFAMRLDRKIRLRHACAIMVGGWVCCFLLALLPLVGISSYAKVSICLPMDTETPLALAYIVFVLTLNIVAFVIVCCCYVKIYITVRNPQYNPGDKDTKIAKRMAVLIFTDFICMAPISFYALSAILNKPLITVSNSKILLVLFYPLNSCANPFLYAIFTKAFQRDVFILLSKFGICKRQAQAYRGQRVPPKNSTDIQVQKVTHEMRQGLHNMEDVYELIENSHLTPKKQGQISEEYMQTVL
# In short: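 TSHR-HEK293 cells (800/well) plated 18 h, then compounds with Ro20-1724 and TSH at 1.5 ng/mL final, 30 min at room temperature. cAMP quantified by HTRF (cAMP-d2/anti-cAMP-cryptate, 1 h); 15 concentrations in triplicate.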
# [5] = qHTS assay to identify small molecule agonists of the estrogen receptor alpha (ER-alpha) signaling pathway in the presence of an antagonist - cell viability counter screen (AID 1259386);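 further: series mostly up to about 92 µM; cells exposed to compounds for 22 h at 37 °C before the viability read; nearly all actives have a fitted effect of over 30% in size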
# In short: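 Fluorescent CellTiter-Fluor viability signal from VM7Luc4E2 cells, with the reagent added during the final hour of a 22hr compound exposure at 37C in the presence of 10.0nM ICI-182,780.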
# [6] = molecular target: Progesterone receptor (Homo sapiens) (UniProt P06401); assay: qHTS assay to identify small molecule agonists of the progesterone receptor (PR) signaling pathway (AID 1346784; calls by dose curve; further: nearly all actives have a fitted effect of over 30% in size)
# Progesterone receptor (Homo sapiens), sequence (P06401 whole entry, looked up): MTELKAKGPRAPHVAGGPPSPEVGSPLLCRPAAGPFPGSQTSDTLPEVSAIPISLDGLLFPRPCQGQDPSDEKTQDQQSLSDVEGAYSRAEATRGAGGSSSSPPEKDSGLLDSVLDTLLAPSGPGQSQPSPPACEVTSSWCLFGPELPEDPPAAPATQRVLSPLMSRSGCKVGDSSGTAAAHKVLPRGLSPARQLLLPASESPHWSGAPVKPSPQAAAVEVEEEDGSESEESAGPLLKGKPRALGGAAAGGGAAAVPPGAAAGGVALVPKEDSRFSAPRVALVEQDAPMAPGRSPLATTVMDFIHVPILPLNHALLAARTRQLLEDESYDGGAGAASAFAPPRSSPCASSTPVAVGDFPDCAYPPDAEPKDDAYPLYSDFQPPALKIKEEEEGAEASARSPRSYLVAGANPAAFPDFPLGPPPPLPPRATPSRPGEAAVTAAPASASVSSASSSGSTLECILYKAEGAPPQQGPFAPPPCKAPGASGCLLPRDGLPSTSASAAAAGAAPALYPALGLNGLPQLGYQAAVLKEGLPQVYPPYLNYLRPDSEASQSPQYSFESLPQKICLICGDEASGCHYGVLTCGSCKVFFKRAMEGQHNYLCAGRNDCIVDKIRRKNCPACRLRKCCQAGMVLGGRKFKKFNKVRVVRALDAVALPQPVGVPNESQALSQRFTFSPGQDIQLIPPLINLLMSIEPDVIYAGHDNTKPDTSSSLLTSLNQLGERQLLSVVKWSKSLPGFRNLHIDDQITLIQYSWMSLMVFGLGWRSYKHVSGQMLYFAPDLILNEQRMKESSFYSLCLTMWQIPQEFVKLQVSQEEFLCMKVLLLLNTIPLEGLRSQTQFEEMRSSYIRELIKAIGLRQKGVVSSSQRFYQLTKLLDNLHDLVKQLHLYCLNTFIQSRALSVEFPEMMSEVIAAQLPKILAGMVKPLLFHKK
# In short: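 Beta-lactamase reporter read-out: after 16 hr compound treatment at 37C and a further 2 hr at room temperature with LiveBLAzer B/G FRET substrate, fluorescence was measured in PR-UAS-bla HEK 293T cells grown in 2% charcoal-stripped serum.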
# [7] = molecular target: Progesterone receptor (Homo sapiens) (UniProt P06401); assay: qHTS assay to identify small molecule antagonists of the progesterone receptor (PR) signaling pathway (AID 1346795; active means well fitted inhibition curve with a large enough effect in the signal ratio in the repeat runs, not every such curve was filed as active; the % refers to the signal ratio; further: potency means the concentration at half of the fitted maximal effect)
# In short: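 Read-out is fluorescence from the LiveBLAzer B/G FRET substrate, cleaved by a UAS-controlled beta-lactamase in PR-UAS-bla HEK293T cells after 16 hr exposure to compound plus 1 nM promegestone (final), followed by 2 hr at room temperature.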
# [8] = qHTS assay to identify small molecule antagonists of the progesterone receptor (PR) signaling pathway - cell viability counter screen (AID 1346798);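 further: HEK293T PR-UAS-bla cells stimulated with the agonist R5020; series mostly up to about 92 µM; nearly all actives have a fitted effect of over 50% in size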
# In short: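 HEK293T PR-UAS-bla, 2% charcoal-stripped FBS; 4 hr pre-plate; cpd + R5020, 16 h 37C; LiveBLAzer read first; then CellTiter-Glo 30 min RT, luminescence.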
# [9] = qHTS assay to identify small molecule agonists of the progesterone receptor (PR) signaling pathway - cell viability counter screen (AID 1346799; calls by dose curve; further: nearly all actives have a fitted effect of over 45% in size)
# In short: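 Luminescence from CellTiter-Glo, added after the beta-lactamase FRET read in the same wells, gave cytotoxicity in PR-UAS-bla HEK293T cells treated with compounds for 16 hr at 37C.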
# [10] = qHTS assay to identify small molecule antagonists of the TGF-beta/Smad signaling pathway - cell viability counter screen (AID 1346824); further: nearly all actives have a fitted effect of over 50% in size
# In short: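 SBE-bla HEK 293T cells, incubated overnight, then compound plus 0.25 ng/mL TGF-beta1 (stock added) for 5 hr at 37 C. Viability was read in the same wells by CellTiter-Glo luminescence after 30 min at room temperature.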
# [11] = qHTS assay to identify small molecule agonists of the TGF-beta/Smad signaling pathway (AID 1346859; active means well fitted activation curve with a large enough effect in the signal ratio in the repeat runs, not every such curve was filed as active; the % refers to the signal ratio; further: series mostly up to about 77 µM)
# In short: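 SBE-bla HEK 293T, 4,000 cells/well, plated o/n; cpd in DMSO, 5 hr, 37 C/5% CO2; B/G FRET substrate 2 hr RT; ex 405, em 460/530 nm.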
# [12] = molecular target: Thyrotropin-releasing hormone receptor (Homo sapiens) (UniProt P34981); assay: qHTS assay to identify small molecule antagonists of the thyrotropin-releasing hormone receptor (TRHR) signaling pathway (AID 1346877; active means well fitted inhibition curve with a large enough effect in the repeat runs, not every such curve was filed as active; further: series mostly up to about 51 µM)
# Thyrotropin-releasing hormone receptor (Homo sapiens), sequence (P34981 whole entry, looked up): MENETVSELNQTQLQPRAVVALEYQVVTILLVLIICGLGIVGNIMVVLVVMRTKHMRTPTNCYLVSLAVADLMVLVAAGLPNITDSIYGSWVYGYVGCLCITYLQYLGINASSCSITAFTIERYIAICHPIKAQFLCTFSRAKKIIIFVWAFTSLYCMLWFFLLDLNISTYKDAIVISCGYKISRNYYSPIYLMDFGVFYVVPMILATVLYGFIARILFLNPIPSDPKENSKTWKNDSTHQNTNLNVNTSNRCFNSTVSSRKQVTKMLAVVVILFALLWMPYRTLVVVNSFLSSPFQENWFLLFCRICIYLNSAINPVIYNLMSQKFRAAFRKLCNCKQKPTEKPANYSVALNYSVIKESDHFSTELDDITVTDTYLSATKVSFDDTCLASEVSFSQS
# In short: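 In this cell-based calcium flux format, HEK293 cells expressing TRHR received test compound for 5 min before the agonist TRH (1 nM final). Dye loading lasted 2 h at 37 °C.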
# [13] = molecular target: Thyrotropin-releasing hormone receptor (Homo sapiens) (UniProt P34981); assay: qHTS assay to identify small molecule agonists of the thyrotropin-releasing hormone receptor (TRHR) signaling pathway (AID 1346891; calls by dose curve; further: series mostly up to about 58 µM)
# In short: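 Intracellular calcium rise, read as fluorescence every second for 3 min, served as the agonist signal in dye-loaded HEK293 cells expressing TRHR; each compound ran at 15 concentrations in triplicate.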
# [14] = Human pregnane X receptor (PXR) small molecule agonists, qHTS cell viability counter screen (AID 1346977); further: nearly all actives have a fitted effect of over 50% in size
# In short: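 PXR-Luc HepG2, 2,000 cells/well, 5% charcoal-stripped FBS; 5hr settle; cpd 24hr, 37C/5% CO2; CellTiter-Fluor at 23hr, read 1hr later (fluorescence).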
# [15] = Caspase-3/7 induction in HepG2 cells by small molecules, qHTS assay (AID 1346978); further: nearly all actives have a fitted effect of over 15% in size
# In short: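 Wild-type HepG2 cells, 2,000/well, settled 5 hr at 37 C and 5% CO2, then compound-treated for 17 hr; caspase-3/7 activity read by luminescent Caspase-Glo 3/7 after 30 min at room temperature.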
# [16] = Caspase-3/7 induction in CHO-K1 cells by small molecules, qHTS assay (AID 1346980); further: nearly all actives have a fitted effect of over 15% in size
# In short: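 Wild-type CHO-K1 cells exposed to compounds for 17hr at 37 C, 5% CO2. Caspase-3/7 activity then measured by Caspase-Glo 3/7 luminescence after 30min at room temperature.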
# [17] = Caspase-3/7 induction in HepG2 cells by small molecules, qHTS cell viability counter screen (AID 1346981); further: series mostly up to about 92 µM; nearly all actives have a fitted effect of over 30% in size
# In short: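 Counter screen for cytotoxicity: HepG2 exposed 16 hr to compounds, then CellTiter-Fluor viability signal (fluorescence, 1 hr reagent incubation).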
# [18] = qHTS assay to identify small molecule agonists of the TGF-beta/Smad signaling pathway - cell viability counter screen (AID 1346829); further: top concentration of the series differs between compounds; nearly all actives have a fitted effect of over 45% in size
# In short: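 Same-well cytotoxicity: CellTiter-Glo added after the 2 hr room-temperature beta-lactamase substrate step, luminescence measured 30 min later; cells had 5 hr of compound at 37 C.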
# [19] = molecular target: Androgen receptor (Homo sapiens) (UniProt P10275); assay: qHTS assay to identify small molecule agonists of the androgen receptor (AR) signaling pathway in the presence of an antagonist (AID 1259381; calls by dose curve; further: nearly all actives have a fitted effect of over 15% in size)
# Androgen receptor (Homo sapiens), sequence (P10275 whole entry, looked up): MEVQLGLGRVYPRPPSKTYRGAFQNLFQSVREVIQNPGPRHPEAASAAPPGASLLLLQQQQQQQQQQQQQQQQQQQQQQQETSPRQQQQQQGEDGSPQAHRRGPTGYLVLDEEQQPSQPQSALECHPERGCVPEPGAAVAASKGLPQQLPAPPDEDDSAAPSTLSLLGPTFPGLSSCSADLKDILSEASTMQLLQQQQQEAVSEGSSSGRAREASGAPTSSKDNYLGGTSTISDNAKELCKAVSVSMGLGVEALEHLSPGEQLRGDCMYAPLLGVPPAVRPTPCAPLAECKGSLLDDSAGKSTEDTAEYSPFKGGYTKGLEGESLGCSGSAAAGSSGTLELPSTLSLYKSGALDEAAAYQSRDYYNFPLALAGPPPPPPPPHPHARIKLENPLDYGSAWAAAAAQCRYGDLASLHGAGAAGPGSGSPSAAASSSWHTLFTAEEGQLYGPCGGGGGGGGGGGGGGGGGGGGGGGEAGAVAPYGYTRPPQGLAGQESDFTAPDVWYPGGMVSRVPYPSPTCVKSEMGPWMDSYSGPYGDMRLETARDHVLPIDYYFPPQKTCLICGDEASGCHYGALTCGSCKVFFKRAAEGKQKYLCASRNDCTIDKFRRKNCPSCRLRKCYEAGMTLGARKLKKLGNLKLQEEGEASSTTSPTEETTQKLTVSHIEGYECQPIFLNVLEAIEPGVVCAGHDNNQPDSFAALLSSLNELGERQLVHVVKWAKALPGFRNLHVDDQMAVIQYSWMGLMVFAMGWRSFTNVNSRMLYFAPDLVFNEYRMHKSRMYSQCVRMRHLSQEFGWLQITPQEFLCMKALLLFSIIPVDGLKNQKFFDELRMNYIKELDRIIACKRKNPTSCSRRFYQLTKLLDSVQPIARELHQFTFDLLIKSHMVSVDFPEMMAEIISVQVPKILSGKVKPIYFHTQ
# In short: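 Here, 15-concentration compound series were pin-transferred onto MDA-kb2 MMTV-luciferase cells already dosed with nilutamide (3.0uM final). After 16hr at 37C, ONE-Glo was added and luminescence read 30min later at room temperature.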
# [20] = Caspase-3/7 induction in CHO-K1 cells by small molecules, qHTS cell viability counter screen (AID 1346979); further: nearly all actives have a fitted effect of over 35% in size
# In short: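 Cells (CHO-K1, wild type) are plated at 1,500 per well and incubated 5hr. Test compounds in DMSO are then pinned in, followed by 16hr at 37C and 5% CO2. Viability is read by CellTiter-Fluor fluorescence after 1hr.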
SMILES,outcome [1],Potency [2],outcome [3],outcome [4],outcome [5],Potency [6],Potency [7],outcome [8],outcome [9],outcome [10],outcome [11],outcome [12],outcome [13],outcome [14],outcome [15],outcome [16],outcome [17],outcome [18],outcome [19],Potency [20]
CCCCOCCOC(=O)COc1ccc(Cl)cc1Cl,inactive,inactive,inactive,inactive,inactive,inactive,inactive,inactive,inactive,inactive,inactive,inactive,inactive,inactive,inactive,inactive,inactive,,,
CCC(=O)Oc1ccc2c(c1)CC[C@@H]1[C@@H]2CC[C@@]2(C)[C@H]1C[C@@H](OC(=O)CC)[C@@H]2OC(=O)CC,inactive,0.075 µM (active),inactive,inactive,inactive,inactive,1.88 µM (active),inactive,inactive,inactive,inactive,inactive,inactive,inactive,inactive,inactive,inactive,inactive,,
COc1cc2c(cc1OC)C(=O)C(CC1CCN(Cc3ccccc3)CC1)C2 (stereo not given),inactive,inactive,inactive,inactive,,inactive,,inactive,inactive,,inactive,inactive,inactive,,inactive,inactive,inactive,inactive,inactive,
O=C(O)c1cc2ccccc2nc1C(=O)O,inactive,inactive,inactive,inactive,inactive,inactive,inactive,inactive,inactive,inactive,inactive,inactive,inactive,inactive,inactive,inactive,inactive,inactive,,
CCCCCCCCCCOC(C)=O,inactive,inactive,inactive,inactive,inactive,inactive,inactive,inactive,inactive,inactive,inactive,inactive,inactive,inactive,inactive,inactive,inactive,inactive,,inactive
c1ccc(-c2nn[nH]n2)cc1,inactive,inactive,inactive,inactive,inactive,inactive,inactive,inactive,inactive,,inactive,inactive,inactive,inactive,inactive,inactive,inactive,inactive,,inactive
CC(=O)C1C(=O)C=C(C)OC1=O (stereo not given),inactive,inactive,inactive,inactive,inactive,inactive,inactive,inactive,inactive,inactive,inactive,inactive,inactive,inactive,inactive,inactive,inactive,inactive,,inactive
CCN(CC)CCN,inactive,inactive,inactive,inactive,inactive,inactive,inactive,inactive,inactive,inactive,inactive,,,inactive,inactive,inactive,inactive,inactive,,
